# 12-LOX inh: ALOX12 (human) lipoxygenase inhibition | P18054 | purified 12hLO, xylenol orange hydroperoxide absorbance | Potency, µM (top dose mostly 108 µM), for inactives: at the top dose activity change, negative = inhibition, hits mostly inhibitors | 1.1% of 580,000 active | AID 1671190; note: % is set by controls: 0 for no effect and ±100 for the full control effect
#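 Purified human 12hLO at 150 nM in 25 mM Hepes, 0.01% Triton X-100, pH 7.0, preincubated 15 min at room temperature with compound. Reaction started with 40 uM arachidonic acid, 30 min at room temperature. Hydroperoxide measured by Fe-xylenol orange, 573/405 nm absorbance ratio.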
# EPAC1 ag: activates human EPAC1 exchange factor | O95398 | EPAC1 agonist qHTS, biochemical assay; response scale: 100% = response to 6.5 mM cAMP | Potency, µM (doses to about 154 µM), for the others: at the highest dose activation, most hits filed as activators | 0.073% of 360,000 active | AID 720707; note: nearly all actives have a fitted effect of over 60% in size
#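 Compounds were pinned as a concentration titration into mixtures of EPAC1 (100 nM), BODIPY-GDP-loaded Rap1B (250 nM) and GDP (50 uM). After 5 min at room temperature, fluorescence was followed for 30 min; activity was scaled to 6.5 mM cAMP.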
# EPAC2 antag: blocks human EPAC2 exchange factor; Q8WZA2; Potency, µM (series often up to 114 µM), for the others: at the top dose activity, negative = inhibition, actives largely listed as inhibitors; EPAC2 GEF exchange of Rap1B-BODIPY-GDP, fluorescence; 0.18% of 360,000 active; note: % is set by controls: 0 for no effect and ±100 for the full control effect; nearly all actives have a fitted effect of over 45% in size
# EPAC2 ag: EPAC2 (human) agonism; Q8WZA2; EPAC2 activation, biochemical qHTS; response scale: 100% = 6.5 mM cAMP response; Potency, µM (doses to about 154 µM), for the others: top-dose activation, hits mostly activators; 0.079% of 360,000 active; AID 720711; note: nearly all actives have a fitted effect of over 50% in size
#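 Each well held 100 nM EPAC2, 250 nM RAP1B-BODIPY-GDP and 50 uM GDP. Fluorescence, read at 5-min intervals to 30 min, was referenced to a 6.5 mM cAMP positive control.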
# USP1-UAF1 inh: inhibitors of human USP1/UAF1 deubiquitinase | Potency, µM (titrated, usually from 57.1 µM), inactives show at the highest dose activity change, negative = inhibition, most hits filed as inhibitors | 0.23% of 390,000 active | O94782 | recombinant USP1/UAF1, Ub-Rhodamine cleavage fluorescence; note: % is set by controls: 0 for no effect and ±100 for the full control effect; nearly all actives have a fitted effect of over 60% in size
# Target sequence (O94782 whole entry, looked up): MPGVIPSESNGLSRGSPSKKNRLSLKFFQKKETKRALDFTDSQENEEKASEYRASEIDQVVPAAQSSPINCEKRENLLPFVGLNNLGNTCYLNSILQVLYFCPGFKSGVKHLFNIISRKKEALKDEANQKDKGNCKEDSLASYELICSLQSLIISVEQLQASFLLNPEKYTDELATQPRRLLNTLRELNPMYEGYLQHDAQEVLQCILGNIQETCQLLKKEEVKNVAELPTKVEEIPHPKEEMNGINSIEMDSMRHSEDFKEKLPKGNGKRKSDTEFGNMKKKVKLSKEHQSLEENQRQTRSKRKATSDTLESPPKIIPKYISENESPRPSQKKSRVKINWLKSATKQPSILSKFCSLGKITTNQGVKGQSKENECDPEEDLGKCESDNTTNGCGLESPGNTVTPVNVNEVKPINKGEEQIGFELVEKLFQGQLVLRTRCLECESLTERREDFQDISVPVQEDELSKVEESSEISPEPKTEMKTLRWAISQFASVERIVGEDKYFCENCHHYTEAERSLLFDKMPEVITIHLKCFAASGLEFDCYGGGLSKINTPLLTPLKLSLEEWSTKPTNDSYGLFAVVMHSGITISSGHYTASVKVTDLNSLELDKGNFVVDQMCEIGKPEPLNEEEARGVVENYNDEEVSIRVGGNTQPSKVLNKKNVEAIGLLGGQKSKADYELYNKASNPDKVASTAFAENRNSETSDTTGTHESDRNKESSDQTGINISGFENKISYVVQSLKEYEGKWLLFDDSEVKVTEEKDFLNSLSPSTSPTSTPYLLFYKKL
#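 Step one: compound is pinned into 1nM USP1/UAF1 in HEPES pH 7.8 buffer with TCEP. Step two: 15 min room-temperature incubation. Step three: Ub-Rho (150nM final) starts cleavage, tracked by fluorescence over six one-minute reads.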
# EPAC1 antag: blocks human EPAC1 exchange factor | EPAC1 GEF assay, Rap1b-BODIPY-GDP exchange fluorescence | Potency, µM (titrated, usually from 115 µM), for inactives: top-dose activity change, negative = inhibition, actives largely listed as inhibitors | O95398 | 0.14% of 360,000 active;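 note: plate controls were vehicle for no effect and positive control for full effect; nearly all actives have a fitted effect of over 50% in size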
# * = called active by the depositor; ? = inconclusive; . = not tested or not shown; [ ] = another dose, or the depositor's remark. Most compounds without a hit are left out; they make up all but 1.3% or so of the library. Calls come from the whole dose curve; as a rule, active = well fitted curve in the direction sought with a large enough effect; inconclusive = small, poorly fitted or top-dose-only effect, or another doubt; inactive = no such curve, though single readings can be large; an effect the other way counts as inactive or inconclusive. Potency is the fitted concentration of half-maximal effect.
SMILES,12-LOX inh,EPAC1 ag,EPAC2 antag,EPAC2 ag,USP1-UAF1 inh,EPAC1 antag
O=C(CSC1=NS(=O)(=O)c2ccccc2N1Cc1ccccc1)Nc1cccc(Cl)c1,-1%,.,.,.,.,.
CCn1c(CNC(C)c2ccc(F)c(F)c2)nc2cc(S(=O)(=O)N3CCOCC3)ccc21 (centres undefined),67%,.,.,.,.,.
Cc1ccncc1-c1c(C)nn2c1N(Cc1ccc(C(=O)O)cc1)CCC2,16µM*,.,.,.,.,.
Cc1ccc(-n2c(O)c(C=Nc3ccccc3-c3n[nH]c(=S)[nH]c3=O)c3ccccc3c2=O)cc1C,?,8%,-22%,0%,?,50µM*
CCOC(=O)N1CCN(Cc2ccc(O)c3ncccc23)CC1,25µM*,7%,-6%,3%,-15%,-4%
COc1cccc(N(CC(=O)N2CCC(C(N)=O)CC2)S(=O)(=O)c2ccc(C)cc2)c1,9%,.,.,.,.,.
O=C(NC1CCCCC1)C(Nc1ccccc1)c1ccccc1F (centres undefined),1%,.,.,.,.,.
CC(C)CN(/C=N/c1sc2c(c1C#N)CCCCC2)CC(C)C,21%[57.4 µM],6%,0%,3%,-10%,0%
FC(F)(F)c1cccc(NC(=S)NCCc2c[nH]c3ccccc23)c1,40µM*,.,.,.,.,.
COc1cc(CC2C(=O)Nc3ccccc32)cc(C)c1O (centres undefined),-8%,12%,3%,10%,-8%,4%
COCCNC(=O)[C@@H]1CCC[C@@H](NC(=O)c2ccccc2)CN(C)C(=O)C1,20%[176 µM],.,.,.,.,.
O=C(NS(=O)(=O)NC(=O)c1ccccc1)c1ccccc1,11µM*,.,.,.,.,.
CCOc1ccc(CN(C)C(=O)NC(c2ccc3c(c2)OCCCO3)C(C)C)cc1 (centres undefined),-12%,.,.,.,.,.
Cc1cc(C(=O)NC2CCCN(Cc3ccc(Cl)cc3)C2)c(C)o1 (centres undefined),16µM*,10%,-3%,5%,-11%,13%
Cc1ccc(C)n1Cc1ccc(C(=O)O)cc1,.,20%,?,-1%,25µM*,-25%
Nc1cc(N)c(OCC(F)(F)F)cc1OCC(F)(F)F,.,-19%,-5%,5%,25µM*,-1%
CCOc1ccc(N=C2NC(=O)S/C2=C\c2ccc(Cl)cc2)cc1,?,3%,-8%,4%,-5%,-12%
CCCCSc1nc(C)[nH]c1[N+](=O)[O-],-12%,-4%,16%[57.1 µM],8%,-21%,15%
COc1ccc(C2=NOC(C(=O)Nc3ccc(C(C)=O)cc3)C2)cc1OC (centres undefined),6%,4%,6%,2%,5%,6%
CCC(C)(C)C1CCc2c(sc(NC(C)=O)c2C#N)C1 (centres undefined),-22%,.,.,.,.,.
COc1ccc(CN(CCC(c2ccccc2)c2ccco2)C(=O)c2ccco2)cc1 (centres undefined),50µM*,4%,?,5%,-19%,?
O=C(O)c1ccccc1NS(=O)(=O)c1ccc(NNC(=S)Nc2ccc(OC(F)F)cc2)c([N+](=O)[O-])c1,3.5µM*,-10%,?,-10%,?,?
CCC(=O)N(CC)C1=C(O)c2ccccc2C(=O)C1=O,?,-1%,-4%,-5%,25µM*,-23%
CCOC(CN=c1nc(N(C)C)ss1)OCC,18µM*,0%,1%,3%,-18%,-4%
Cc1ccc(S(=O)(=O)N(C(=O)c2ccco2)c2cc3sc(=O)oc3c3ccccc23)cc1,28µM*,-3%,4%,-2%,-8%,-6%
O=C1Nc2ccccc2C12CCN(Cc1cccc3ccccc13)C2 (centres undefined),7%[6.33 µM],.,.,.,.,.
Nc1nn(Cc2ccc(F)cc2)cc1Br,-2%,.,.,.,.,.
CNc1ncncc1-c1ccc(C(=O)N(C)C)cc1,32µM*,.,.,.,.,.
Cc1ccc(NC(=O)C2CCCN(c3cnc4ccccc4n3)C2)c(C)c1 (centres undefined),-28%,.,.,.,.,.

# Compound activity: PubChem, National Center for Advancing Translational Sciences (NCATS)
